# According to PubChem BioAssay (NCATS):
# Results filed as inconclusive are left out. Entries that show only a call come without a potency. The source holds several records for some structures; these can differ, active in one and inactive in another. Activity calls are given as the source filed them. Unless noted, the call rests on the fitted dose curve; in most records, active means well fitted curve in the direction sought with a large enough effect; inconclusive means small, poorly fitted or top-dose-only effect, or another doubt; inactive means no such curve, though single readings can be large; an effect the other way counts as inactive or inconclusive.
# Legend:
# [1] = system: Zika virus NS2B-NS3 protease; assay: Primary screen GU AMC qHTS for Zika virus inhibitors (AID 1347154); further: nearly all actives have a fitted effect of over 70% in size
# In short: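 Unlinked Zika NS2B hydrophilic domain–NS3 protease complex at 25 nM in 10 mM Tris-HCl pH 8.0, 0.01% Tween 20, with an AMC peptide substrate. Fluorescence change (340/450 nm) over 15 min at room temperature, normalized to controls, fitted to 4-parameter Hill.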
# [2] = Counterscreen qHTS for small molecule stabilizers of the endoplasmic reticulum resident proteome: GLuc-NoTag assay (AID 1508627); further: potency means the concentration at half of the fitted maximal effect;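 on activity change, negative = inhibition: SH-SY5Y cells given compound then 100 nM thapsigargin to empty ER calcium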
# In short: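 SH-SY5Y cells stably expressing constitutively secreted GLuc without SERCaMP tag, exposed to compound for 19 hr, then to 100 nM thapsigargin for 4 hr at 37C. Medium luciferase was read by coelenterazine luminescence without lysis.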
# [3] = Confirmatory qHTS for small molecule stabilizers of the endoplasmic reticulum resident proteome: Secreted ER Calcium Modulated Protein (SERCaMP) assay (AID 1508628); further: nearly all actives have a fitted effect of over 40% in size; further: potency means the concentration at half of the fitted maximal effect
# In short: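 SH-SY5Y cells stably expressing GLuc-SERCaMP, treated 16 h with compound (primary 1.53, 7.67, 38.3 uM; confirmation 11 concentrations, up to 76.6 uM), then 100 nM thapsigargin for 4 h. Secreted Gaussia luciferase in medium read by coelenterazine luminescence.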
# [4] = Primary qHTS for inhibitors of nuclear receptor binding SET domain protein 2 (NSD2) in an isogenic RCH-ACV NSD2 p.E1099K mutant (9B) (AID 1645876); further: potency means the concentration at half of the fitted maximal effect; nearly all actives have a fitted effect of over 70% in size
# [5] = Primary qHTS for inhibitors of nuclear receptor binding SET domain protein 2 (NSD2) in an RCH-ACV wild type WT cells (2C) (AID 1645877); further: nearly all actives have a fitted effect of over 70% in size; further: potency means the concentration at half of the fitted maximal effect
# [6] = target: Catechol O-methyltransferase (Homo sapiens) (UniProt P21964); assay: Confirmatory Screen for Target Class Profiling of Small Molecule Inhibitors of Methyltransferases (AID 1745852; calls by dose curve; further: potency means the concentration at half of the fitted maximal effect); conditions: MTase-Glo luminescence, SAH detection, recombinant enzyme; measured here: COMT max response; stronger effect = lower value
# Chain of Catechol O-methyltransferase (Homo sapiens) (P21964 whole entry, looked up): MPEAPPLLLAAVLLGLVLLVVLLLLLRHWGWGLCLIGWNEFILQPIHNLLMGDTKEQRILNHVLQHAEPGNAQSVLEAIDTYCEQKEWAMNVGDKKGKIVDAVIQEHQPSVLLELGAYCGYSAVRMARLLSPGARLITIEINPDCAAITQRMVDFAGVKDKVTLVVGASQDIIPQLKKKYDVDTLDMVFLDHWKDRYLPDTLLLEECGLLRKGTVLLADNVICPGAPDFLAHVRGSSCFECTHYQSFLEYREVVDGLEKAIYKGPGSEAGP
# [7] = target: Guanidinoacetate N-methyltransferase (Homo sapiens) (UniProt Q14353); assay: as above; conditions: activity change, negative = inhibition: at 57.3 µM (top of the series) unless noted
# [8] = target: Nicotinamide N-methyltransferase (Homo sapiens) (UniProt P40261); assay: as above; conditions: MTase-Glo luminescence, SAH detection, recombinant enzyme; measured here: NNMT max response; stronger effect = lower value
# Chain of Nicotinamide N-methyltransferase (Homo sapiens) (P40261 whole entry, looked up): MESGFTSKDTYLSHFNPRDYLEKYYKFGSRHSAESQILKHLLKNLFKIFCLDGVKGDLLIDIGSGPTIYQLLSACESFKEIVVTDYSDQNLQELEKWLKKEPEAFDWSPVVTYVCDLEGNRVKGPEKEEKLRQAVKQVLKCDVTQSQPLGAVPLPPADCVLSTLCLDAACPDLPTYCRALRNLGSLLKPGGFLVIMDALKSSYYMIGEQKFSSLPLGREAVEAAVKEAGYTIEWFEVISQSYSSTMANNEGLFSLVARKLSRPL
# [9] = target: Phenylethanolamine N-methyltransferase (Homo sapiens) (UniProt P11086); assay: as above; conditions: MTase-Glo luminescence, SAH detection, recombinant enzyme; measured here: PNMT max response; stronger effect = lower value
# Chain of Phenylethanolamine N-methyltransferase (Homo sapiens) (P11086 whole entry, looked up): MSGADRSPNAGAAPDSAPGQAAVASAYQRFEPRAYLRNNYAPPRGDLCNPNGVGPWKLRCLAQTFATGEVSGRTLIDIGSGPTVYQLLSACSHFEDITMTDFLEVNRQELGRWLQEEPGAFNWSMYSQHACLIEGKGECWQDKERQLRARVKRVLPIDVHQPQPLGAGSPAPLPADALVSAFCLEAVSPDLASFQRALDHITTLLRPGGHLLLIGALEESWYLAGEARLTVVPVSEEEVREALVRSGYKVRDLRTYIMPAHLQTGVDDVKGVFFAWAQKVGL
# [10] = target: Glutathione peroxidase 1 (Homo sapiens) (UniProt P07203); assay: Primary qHTS Assay for Inhibitors of Recombinant Selenoprotein Glutathione Peroxidase 1 (GPX1) (AID 1845191); further: nearly all actives have a fitted effect of over 65% in size
# Chain of Glutathione peroxidase 1 (Homo sapiens) (P07203 whole entry, looked up): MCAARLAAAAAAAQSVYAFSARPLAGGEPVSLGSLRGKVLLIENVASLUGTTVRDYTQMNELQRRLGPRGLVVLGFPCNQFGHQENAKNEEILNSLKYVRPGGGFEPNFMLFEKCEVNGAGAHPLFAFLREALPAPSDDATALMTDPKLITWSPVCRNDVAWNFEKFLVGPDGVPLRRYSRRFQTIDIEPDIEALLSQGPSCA
# In short: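 GR-coupled assay: compounds preincubated 30 min at room temperature with GPX1, then reaction started with CHP; final 10 nM GPX1, 1 mM GSH, 0.5 mM CHP, 0.5 mM NADPH, 100 nM GR, 0.01% BSA, pH 7.5 Tris buffer. NADPH fluorescence (340/450 nm) read at 0 and 15 min.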
# [11] = target: Cytochrome P450 1A2 (Homo sapiens) (UniProt P05177); assay: p450-cyp1a2 (AID 410; calls by dose curve; further: potency means the concentration at half of the fitted maximal effect)
# Chain of Cytochrome P450 1A2 (Homo sapiens) (P05177 whole entry, looked up): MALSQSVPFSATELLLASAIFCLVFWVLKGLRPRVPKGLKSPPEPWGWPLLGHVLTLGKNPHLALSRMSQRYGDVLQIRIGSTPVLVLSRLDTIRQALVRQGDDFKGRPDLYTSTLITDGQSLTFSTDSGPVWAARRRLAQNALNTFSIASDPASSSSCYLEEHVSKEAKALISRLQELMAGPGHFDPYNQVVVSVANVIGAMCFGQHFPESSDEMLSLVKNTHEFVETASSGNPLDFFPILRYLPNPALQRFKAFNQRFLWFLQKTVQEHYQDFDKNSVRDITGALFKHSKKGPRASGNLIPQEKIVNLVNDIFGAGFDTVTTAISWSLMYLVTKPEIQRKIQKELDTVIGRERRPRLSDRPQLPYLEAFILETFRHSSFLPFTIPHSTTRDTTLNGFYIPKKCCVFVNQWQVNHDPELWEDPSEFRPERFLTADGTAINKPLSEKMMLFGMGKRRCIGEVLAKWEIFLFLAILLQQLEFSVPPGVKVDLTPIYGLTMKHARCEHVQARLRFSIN
# In short: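 20nM CYP1A2 with 100uM Luciferin-ME (at Km) in 100mM KPO4; compound preincubated 10 min, NADPH regeneration added, 60 min at room temperature. Luciferin quantified by luminescence after detection reagent; normalized to 57 uM furafylline.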
# [12] = target: Glucocorticoid receptor (Homo sapiens) (UniProt P04150); assay: GR-GFP Redistribution (AID 450;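 active means compounds whose dose series gives a full or clear partial fitted curve of increased nuclear translocation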; further: potency means the concentration at half of the fitted maximal effect); conditions: U2OS GR-GFP nuclear translocation, laser cytometry, 2 h
# Chain of Glucocorticoid receptor (Homo sapiens) (P04150 whole entry, looked up, the tested form may be a part): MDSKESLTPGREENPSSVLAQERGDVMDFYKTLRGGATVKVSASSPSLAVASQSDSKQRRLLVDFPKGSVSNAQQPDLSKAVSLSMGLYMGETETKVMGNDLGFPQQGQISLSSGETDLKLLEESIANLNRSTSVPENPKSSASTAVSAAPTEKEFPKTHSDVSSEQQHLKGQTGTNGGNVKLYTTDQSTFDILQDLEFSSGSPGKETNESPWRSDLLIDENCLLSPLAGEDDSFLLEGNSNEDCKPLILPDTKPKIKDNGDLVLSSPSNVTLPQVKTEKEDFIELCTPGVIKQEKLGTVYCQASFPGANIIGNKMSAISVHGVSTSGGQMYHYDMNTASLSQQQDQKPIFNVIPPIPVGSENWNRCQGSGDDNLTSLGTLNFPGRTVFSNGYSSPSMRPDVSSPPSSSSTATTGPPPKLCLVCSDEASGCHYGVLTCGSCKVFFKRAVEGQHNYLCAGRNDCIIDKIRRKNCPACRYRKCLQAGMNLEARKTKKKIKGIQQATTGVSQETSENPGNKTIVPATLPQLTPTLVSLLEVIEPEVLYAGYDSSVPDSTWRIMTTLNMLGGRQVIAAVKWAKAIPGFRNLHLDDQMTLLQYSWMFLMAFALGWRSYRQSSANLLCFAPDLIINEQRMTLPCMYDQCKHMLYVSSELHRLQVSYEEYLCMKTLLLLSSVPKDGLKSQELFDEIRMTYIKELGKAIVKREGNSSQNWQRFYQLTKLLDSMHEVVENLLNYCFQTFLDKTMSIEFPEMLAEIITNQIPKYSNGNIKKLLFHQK
# [13] = target: Glucocorticoid receptor (Homo sapiens) (UniProt P04150); assay: GR-EFC Redistribution (AID 451; calls by dose curve; further: potency means the concentration at half of the fitted maximal effect); conditions: CHO-K1 GR-EFC translocation, beta-gal luminescence, 2 h
# In short: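 CHO-K1 cells expressing nuclear EA and GR-ED fragments of b-gal; compounds titrated up to 46 uM final, 2 h at 37 C. GR nuclear translocation read as complemented b-gal luminescence after 1 h RT detection.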
# [14] = target: Mitogen-activated protein kinase 10 (Mus musculus) (UniProt Q61831); assay: JNK3 AlphaScreen Assay (AID 530; active means well fitted curve in either direction with a large enough effect, not every such curve was filed as active;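 further: kinase came from lysate of stimulated human HepG2 cells; signal reports phosphorylation of biotinylated GST-cJun 1-79 at Ser73 with 10 µM ATP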)
# In short: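 Pre-activated (IL-1β/TNFα) JNK3 in HepG2 lysates phosphorylates biotin-GST-cJun(1-79), 10 uM ATP; anti-phospho-cJun(Ser73) AlphaScreen read at room temperature, pH 7.6 Tris buffer. Compounds pre-incubated 15 min as titrations.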
# [15] = target: Ubiquitin carboxyl-terminal hydrolase 1 (Homo sapiens) (UniProt O94782); assay: Inhibitors of USP1/UAF1: Pilot qHTS (AID 504865);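 further: rhodamine fluorescence freed from ubiquitin-rhodamine substrate followed over time; top concentration of the series differs between compounds; nearly all actives have a fitted effect of over 35% in size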
# Chain of Ubiquitin carboxyl-terminal hydrolase 1 (Homo sapiens) (O94782 whole entry, looked up): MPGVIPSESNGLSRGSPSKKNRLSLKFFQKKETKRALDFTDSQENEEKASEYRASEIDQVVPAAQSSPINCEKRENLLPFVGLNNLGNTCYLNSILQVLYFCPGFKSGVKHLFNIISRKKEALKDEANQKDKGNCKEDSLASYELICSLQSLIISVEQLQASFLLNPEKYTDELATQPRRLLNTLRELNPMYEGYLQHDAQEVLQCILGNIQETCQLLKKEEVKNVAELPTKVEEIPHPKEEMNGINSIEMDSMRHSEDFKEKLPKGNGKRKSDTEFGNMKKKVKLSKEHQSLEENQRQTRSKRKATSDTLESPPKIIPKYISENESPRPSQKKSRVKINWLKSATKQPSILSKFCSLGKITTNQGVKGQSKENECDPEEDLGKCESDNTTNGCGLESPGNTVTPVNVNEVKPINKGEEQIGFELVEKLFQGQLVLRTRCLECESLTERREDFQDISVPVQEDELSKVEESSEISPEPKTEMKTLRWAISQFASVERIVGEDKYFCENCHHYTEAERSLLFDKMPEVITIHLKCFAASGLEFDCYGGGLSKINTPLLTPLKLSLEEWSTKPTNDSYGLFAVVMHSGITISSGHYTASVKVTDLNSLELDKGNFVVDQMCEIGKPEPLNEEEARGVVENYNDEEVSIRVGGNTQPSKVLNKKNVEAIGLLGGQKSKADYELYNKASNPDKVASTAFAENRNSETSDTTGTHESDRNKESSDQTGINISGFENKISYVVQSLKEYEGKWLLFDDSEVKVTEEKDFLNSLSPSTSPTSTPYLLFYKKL
# In short: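 USP1/UAF1 complex at 1 nM preincubated 15 min at room temperature with compound, then Ub-Rho substrate added at 150 nM final. Fluorescence (480/540 nm) read kinetically in 50 mM HEPES pH 7.8, 0.5 mM EDTA, 1 mM TCEP, 0.1 mg/ml BSA, 0.01% Tween-20.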
# [16] = target: DNA dC->dU-editing enzyme APOBEC-3G (Homo sapiens) (UniProt Q9HC16); assay: qHTS for inhibitors of Vif-A3G interactions: Validation (AID 588379)
# Chain of DNA dC->dU-editing enzyme APOBEC-3G (Homo sapiens) (Q9HC16 whole entry, looked up): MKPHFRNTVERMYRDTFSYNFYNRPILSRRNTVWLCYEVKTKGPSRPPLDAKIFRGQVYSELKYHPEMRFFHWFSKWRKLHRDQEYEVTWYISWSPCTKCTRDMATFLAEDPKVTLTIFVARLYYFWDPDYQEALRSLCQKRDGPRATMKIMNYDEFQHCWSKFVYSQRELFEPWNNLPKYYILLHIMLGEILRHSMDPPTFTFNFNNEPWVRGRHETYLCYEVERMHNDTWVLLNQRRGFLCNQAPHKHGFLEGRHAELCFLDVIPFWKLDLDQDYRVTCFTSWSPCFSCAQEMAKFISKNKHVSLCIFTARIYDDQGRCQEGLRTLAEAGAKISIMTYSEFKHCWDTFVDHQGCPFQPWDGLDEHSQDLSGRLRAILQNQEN
# In short: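 HeLa cells stably expressing Vif and A3G-eYFP, 700 cells/well, incubated overnight at 37 deg C, then exposed to compound overnight at 37 deg C. Inhibition of Vif-mediated degradation read as increased yellow fluorescence (Ex 488/Em 500-530) by laser-scanning cytometry.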
# [17] = target: Cytochrome P450 3A4 (Homo sapiens) (UniProt P08684); assay: qHTS Assay for Inhibitors and Substrates of Cytochrome P450 3A4 (AID 884); further: potency means the concentration at half of the fitted maximal effect; nearly all actives have a fitted effect of over 50% in size
# Chain of Cytochrome P450 3A4 (Homo sapiens) (P08684 whole entry, looked up): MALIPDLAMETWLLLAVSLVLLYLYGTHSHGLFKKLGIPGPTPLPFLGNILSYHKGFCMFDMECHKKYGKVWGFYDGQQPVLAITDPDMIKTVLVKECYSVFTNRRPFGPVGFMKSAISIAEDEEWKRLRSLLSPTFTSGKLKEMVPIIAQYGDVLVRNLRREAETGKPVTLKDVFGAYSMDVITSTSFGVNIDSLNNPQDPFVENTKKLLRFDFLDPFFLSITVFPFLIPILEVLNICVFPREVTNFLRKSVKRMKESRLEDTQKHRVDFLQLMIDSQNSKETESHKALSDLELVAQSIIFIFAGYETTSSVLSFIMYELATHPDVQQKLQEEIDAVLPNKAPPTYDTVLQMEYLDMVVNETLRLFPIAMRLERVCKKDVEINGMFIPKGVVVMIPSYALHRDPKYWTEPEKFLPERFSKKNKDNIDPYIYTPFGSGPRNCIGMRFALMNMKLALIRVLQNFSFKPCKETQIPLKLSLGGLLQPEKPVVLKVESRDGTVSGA
# In short: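 20 nM human CYP3A4 with 25 uM Luciferin-PPXE (at KM) in 200 mM KPO4, preincubated 10 min with compound; NADPH regeneration started a 60 min RT reaction. Luciferin detected by luminescence, normalized to 57 uM ketoconazole as full inhibition.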
# [18] = target: Cytochrome P450 3A4 (Homo sapiens) (UniProt P08684); assay: qHTS Assay for Activators of Cytochrome P450 3A4 (AID 885); further: nearly all actives have a fitted effect of over 65% in size
# In short: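 20nM CYP3A4 + 25uM Luciferin-PPXE (=KM), 200mM KPO4; cpd 10 min RT; NADPH regen, 60 min RT; stop w/ detection buffer, 20 min; luminescence. Normalized to 57 uM ketoconazole.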
# [19] = Cell Viability qHTS for small molecule stabilizers of the endoplasmic reticulum resident proteome (AID 1508629); conditions: cell viability counter-screen, 100 nM thapsigargin for final 4 h;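 further: compound exposure about 46 h in total before the viability read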; further: potency means the concentration at half of the fitted maximal effect;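 on max response: human SH-SY5Y neuroblastoma cells carrying the GLuc-SERCaMP reporter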
# [20] = target: Cytochrome P450 2C9 (Homo sapiens) (UniProt P11712); assay: qHTS Assay for Inhibitors and Substrates of Cytochrome P450 2C9 (AID 883); further: potency means the concentration at half of the fitted maximal effect; nearly all actives have a fitted effect of over 60% in size
# Chain of Cytochrome P450 2C9 (Homo sapiens) (P11712 whole entry, looked up): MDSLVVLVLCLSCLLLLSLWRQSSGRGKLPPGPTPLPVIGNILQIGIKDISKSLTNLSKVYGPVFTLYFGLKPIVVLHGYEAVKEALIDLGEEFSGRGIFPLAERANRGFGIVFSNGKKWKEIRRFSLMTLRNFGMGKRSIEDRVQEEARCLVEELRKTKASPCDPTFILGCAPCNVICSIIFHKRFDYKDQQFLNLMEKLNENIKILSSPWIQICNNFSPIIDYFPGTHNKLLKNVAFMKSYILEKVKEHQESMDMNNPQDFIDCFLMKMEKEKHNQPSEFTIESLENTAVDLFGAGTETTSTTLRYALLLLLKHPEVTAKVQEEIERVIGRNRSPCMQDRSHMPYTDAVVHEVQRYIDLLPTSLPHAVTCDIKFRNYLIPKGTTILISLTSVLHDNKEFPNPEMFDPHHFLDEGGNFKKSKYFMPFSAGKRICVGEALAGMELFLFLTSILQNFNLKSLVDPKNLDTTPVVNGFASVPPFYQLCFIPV
# In short: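 Signal: luciferase luminescence reporting luciferin produced by CYP2C9. Conditions: 10nM enzyme, Luciferin-H 100uM at KM, 25mM KPO4, 37C, 60 min NADPH-driven reaction. Reference: 57uM sulphaphenazole as 100% inhibition.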
# [21] = target: Cytochrome P450 2C19 (Homo sapiens) (UniProt P33261); assay: qHTS Assay for Inhibitors and Substrates of Cytochrome P450 2C19 (AID 899); further: potency means the concentration at half of the fitted maximal effect; nearly all actives have a fitted effect of over 60% in size
# Chain of Cytochrome P450 2C19 (Homo sapiens) (P33261 whole entry, looked up): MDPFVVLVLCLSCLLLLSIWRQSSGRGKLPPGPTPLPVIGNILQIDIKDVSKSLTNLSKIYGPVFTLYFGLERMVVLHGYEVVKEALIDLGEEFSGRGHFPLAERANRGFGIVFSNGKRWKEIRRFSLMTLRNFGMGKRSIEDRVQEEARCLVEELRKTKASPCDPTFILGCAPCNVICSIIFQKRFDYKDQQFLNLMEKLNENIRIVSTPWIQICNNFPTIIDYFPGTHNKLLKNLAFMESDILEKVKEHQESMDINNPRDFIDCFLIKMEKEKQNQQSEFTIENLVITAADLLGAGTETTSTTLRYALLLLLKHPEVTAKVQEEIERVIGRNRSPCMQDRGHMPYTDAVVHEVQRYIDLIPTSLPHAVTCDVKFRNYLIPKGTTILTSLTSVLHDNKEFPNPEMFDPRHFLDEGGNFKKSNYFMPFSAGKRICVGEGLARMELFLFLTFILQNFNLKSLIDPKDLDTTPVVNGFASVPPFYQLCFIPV
# In short: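 Signal comes from luciferase acting on luciferin released by CYP2C19-mediated hydroxylation of Luciferin-H EGE, 10uM (KM). Assay mix: 5nM enzyme, 50mM KPO4; 60 min at 37C with NADPH regeneration. Data normalized against 57uM ketoconazole.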
compound,measurement,setting,value
CNc1cc2c(Nc3cccc(Br)c3)ncnc2cn1,Potency,[1],inactive
same,Potency,[2],35.5 µM (active)
same,Potency,[3],2 µM (active)
same,Potency,[4],14.6 µM (active)
same,Potency,[5],20.6 µM (active)
same,activity,[6],-38.7%
same,Potency,[7],30.4 µM (active)
same,activity,[8],-23.8%
same,activity,[9],-74.4%
same,Potency,[10],inactive
C=C[C@H]1CN2CCC1C[C@@H]2C(O)c1ccnc2ccc(OC)cc12 (stereo partly specified),Potency,[1],inactive
same,Potency,[2],inactive
same,Potency,[3],39.8 µM (active) and inactive
same,Potency,[5],inactive
N[C@@H](Cc1cc(CP(=O)(O)O)cc(-c2ccccc2Cl)c1)C(=O)O,Potency,[11],inactive
same,Potency,[12],> 46 µM (inactive)
same,Potency,[13],> 46 µM (inactive)
same,Potency,[14],inactive
same,Potency,[15],inactive
same,Potency,[16],inactive
same,Potency,[1],inactive
same,Potency,[3],inactive
COc1cccc(CCc2ccccc2OCC[C@@H]2C[C@@H](O)CN2C)c1,Potency,[17],3.16 µM (active)
same,Potency,[18],inactive
same,Potency,[1],inactive
same,Potency,[3],inactive
same,Potency,[19],15.8 µM (active)
CN(Cc1ccccc1)C(=O)[C@H](Cc1ccc2ccccc2c1)NC(=O)[C@@H]1CCCN1C(=O)Nc1ccccc1[N+](=O)[O-],Potency,[1],inactive
same,Potency,[2],inactive
same,Potency,[3],10 µM (active)
same,max response,[19],12.2% (inactive)
COc1cc(N)c(Cl)cc1C(=O)N[C@H]1CCN(CCCOc2ccc(F)cc2)C[C@@H]1OC,Potency,[11],25.1 µM (active)
same,Potency,[12],> 46 µM (inactive)
same,Potency,[13],> 46 µM (inactive)
same,Potency,[14],inactive
same,Potency,[20],1 µM (active)
same,Potency,[21],0.794 µM (active)
same,Potency,[15],inactive
same,Potency,[16],inactive
same,Potency,[1],inactive
same,Potency,[2],inactive
